Inconclusive results are not listed. A number with no mark means an inactive call. Active and inactive are the calls of the source. Calls come from the whole dose curve; as a rule, active = well fitted inhibition curve with a large enough effect; inconclusive = small, poorly fitted or top-dose-only effect; inactive = flat fitted curve, though single readings scatter.
Assay: qHTS to identify inhibitors of the type 1 interferon - major histocompatibility complex class I in skeletal muscle: primary screen against the NCATS LOPAC collection (AID 1347405);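 note: human myoblasts with HiBiT tag on endogenous HLA-B stimulated by IFN-beta; lytic HiBiT luminescence reporting HLA-B protein level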
Conditions: iHSKM muscle cells, IFN-b-induced MHC-I HiBiT luminescence, 24 h; series mostly up to 45.9 µM; activity change, negative = inhibition: at the top concentration
Procedure, shortened: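 First, engineered myoblasts carrying HLA-B-HiBiT were seeded in medium lacking dexamethasone with 4 ng/ml IFN-beta. After 1 hr, compounds were pinned in (top 46 uM final, 7 points). After 24 hrs at 37 C, luminescence was measured following 10 min lysis.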
% is set by controls: 0 for no effect and ±100 for the full control effect; potency is the fitted concentration of half-maximal effect.

Row | Structure (SMILES) | activity change, negative = inhibition [%] | Potency
1 | Oc1ccc2c3c1O[C@H]1c4[nH]c5c(c4C[C@@]4(O)[C@@H](C2)N(CC2CC2)CC[C@]314)C[C@@]1(O)[C@H]2Cc3ccc(O)c4c3[C@@]1(CCN2CC1CC1)[C@H]5O4 | 2.35 | 
2 | C[C@]12CCC3C(CC[C@H]4C[C@H](O)CC[C@]34C)C1CC[C@@H]2C(=O)CO (stereo not given in full) | -11.2 | 
3 | C=CCN1CC[C@]23CCCCC2[C@H]1Cc1ccc(O)cc13 (stereo not given in full) | -3.37 | 
4 | O=C1CCCN1CC#CCN1CCCC1 | -0.928 | 
5 | S=C(NC1CCCCC1)N1CCC(c2cnc[nH]2)CC1 | -1.41 | 
6 | O=C(O)CC[N+](=O)[O-] | -3.1 | 
7 | NC(=NCCC[C@H](N)C(=O)O)N[N+](=O)[O-] | -5.9 | 
8 | CC[C@@]1(O)C(=O)OCc2c1cc1n(c2=O)Cc2cc3ccccc3nc2-1 |  | 0.708 µM (active)
9 | c1ccc(C2(c3ccccc3)CC2C2=NCCN2)cc1 (stereo not given) | -6.42 | 
10 | C[N+]1(C)C2CCC1CC(OC(=O)C(CO)c1ccccc1)C2 (stereo not given) |  | inactive
11 | NC(=O)CN1CC(O)CC1=O (stereo not given) | 2.45 | 
12 | CCCN1CCC[C@H](c2cccc(O)c2)C1 | 4.21 | 
13 | CC(C)NC(C)Cc1ccc(I)cc1 (stereo not given) | -22.2 | 
14 | C[C@@H]1O[C@H](C[N+](C)(C)C)C[C@H]1O | -1.46 | 
15 | CCCN(CCC)C1CCc2ccc(O)cc2C1 (stereo not given) | -7.2 | 
16 | CCCCc1ccc(C(=O)O)nc1 | 11.9 | 
17 | NCc1cc(=O)[nH]o1 | 10.5 | 
18 | NC1CCc2cc(O)c(O)cc2C1 (stereo not given) | 7.39 | 
19 | CC1=NN=C(c2ccc(N)cc2)c2cc3c(cc2C1)OCO3 | -6.72 | 
20 | CCCN1CCO[C@@H]2c3cc(O)ccc3OC[C@H]21 | -8.59 | 
21 | CS(=N)(=O)CC[C@H](N)C(=O)O (stereo not given in full) | -3.89 | 
22 | C[C@]12N[C@H](Cc3ccccc31)c1ccccc12 | 10.2 | 
23 | CC(=O)[C@H]1CCC2C3CC[C@H]4C[C@H](O)CC[C@]4(C)C3CC[C@@]21C (stereo not given in full) | -7.2 | 
24 | O=C(N[C@H]1CN2CCC1CC2)c1ccc(Cl)cc1 | -2.86 | 
25 | COC(=O)[C@@H](N)CCCN=C(N)N[N+](=O)[O-] | 6.86 | 
